Results on 13 sequences are retold here after article PMC8384837, “Expanding the binding specificity for RNA recognition by a PUF domain”.

Common to all, as to test: yeast three-hybrid, YBZ-1, SC-Leu-His + 0.5 mM 3-AT, 4 days
Holding throughout (details): tags: N-Gal4 AD-HA kept; label: inside an RPR1-promoter hybrid RNA with tandem MS2 sites; ssRNA

One experiment addresses T1, PUM1 PUF domain R6-VFR (Homo sapiens, UniProt Q14671 828-1176, N1043V;Y1044F;Q1047R).
T1 sequence: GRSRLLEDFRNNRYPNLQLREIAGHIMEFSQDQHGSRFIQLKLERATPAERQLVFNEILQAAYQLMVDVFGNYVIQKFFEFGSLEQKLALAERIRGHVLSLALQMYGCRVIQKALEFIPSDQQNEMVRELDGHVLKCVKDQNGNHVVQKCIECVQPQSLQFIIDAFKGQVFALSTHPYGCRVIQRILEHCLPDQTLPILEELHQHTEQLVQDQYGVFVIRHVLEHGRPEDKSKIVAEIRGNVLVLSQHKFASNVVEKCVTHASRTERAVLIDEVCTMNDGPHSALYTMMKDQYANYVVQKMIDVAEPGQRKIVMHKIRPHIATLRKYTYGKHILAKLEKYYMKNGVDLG
In a few lines: (§1)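 The interaction score is the logarithmic change in variant frequency from input to selection. It uses log2, with a pseudocount of 1 for absent variants, and frequencies came from PCR-amplified, Illumina-sequenced repeat regions. The libraries were Pumilio-1 PUF domains randomized at the three base-contacting residues per repeat, co-expressed with matching RNA elements in strain YBZ-1 (LexA–MS2 coat fusion, HIS3 reporter). Plating lasted four days on SC-Leu (input) or SC-Leu-His + 0.5 mM 3-AT (selection).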

The next experiment deals with PUM1 PUF domain R4-PHV (Homo sapiens, UniProt Q14671 828-1176, N971P;Q975V). In a few lines:
as §1

In another experiment the target is PUM1 PUF domain R3-DYI (Homo sapiens, UniProt Q14671 828-1176, C935D;R936Y;Q939I). A digest of the protocol: as §1
Another experiment concerns the target PUM1 PUF domain R3-SPR (Homo sapiens, UniProt Q14671 828-1176, C935S;R936P;Q939R). In a few lines: as §1
For another experiment, the target named is PUM1 PUF domain R3-NSL (Homo sapiens, UniProt Q14671 828-1176, C935N;R936S;Q939L). A digest of the protocol: as §1
The target in another experiment is PUM1 PUF domain R5-KGC (Homo sapiens, UniProt Q14671 828-1176, C1007K;R1008G;Q1011C). A digest of the protocol:
as §1

A further experiment deals with PUM1 PUF domain R7-GWD (Homo sapiens, UniProt Q14671 828-1176, S1079G;N1080W;E1083D). In a few lines: as §1
Another experiment concerns the target PUM1 PUF domain R3-LYV (Homo sapiens, UniProt Q14671 828-1176, C935L;R936Y;Q939V). In a few lines: as §1
A further experiment deals with PUM1 PUF domain R1-KSR (Homo sapiens, UniProt Q14671 828-1176, S863K;R864S;Q867R). A digest of the protocol:
as §1

The target of a further experiment is PUM1 PUF domain R1-RAV (Homo sapiens, UniProt Q14671 828-1176, S863R;R864A;Q867V). A digest of the protocol:
as §1

Another experiment concerns the target PUM1 PUF domain R1-GWR (Homo sapiens, UniProt Q14671 828-1176, S863G;R864W;Q867R). A digest of the protocol:
as §1

A further experiment concerns the target PUM1 PUF domain R4-VPT (Homo sapiens, UniProt Q14671 828-1176, N971V;H972P;Q975T). A digest of the protocol: as §1
In the next experiment the target is PUM1 PUF domain R7-SRK (Homo sapiens, UniProt Q14671 828-1176, N1080R;E1083K). In a few lines:
as §1

A further experiment addresses PUM1 PUF domain R7-SHP (Homo sapiens, UniProt Q14671 828-1176, N1080H;E1083P). A digest of the protocol:
as §1

A further experiment addresses PUM1 PUF domain R5-NPI (Homo sapiens, UniProt Q14671 828-1176, C1007N;R1008P;Q1011I). A digest of the protocol:
as §1

Another experiment concerns the target PUM1 PUF domain R5-RPN (Homo sapiens, UniProt Q14671 828-1176, C1007R;R1008P;Q1011N). A digest of the protocol: as §1
Another experiment concerns the target PUM1 PUF domain R5-KTS (Homo sapiens, UniProt Q14671 828-1176, C1007K;R1008T;Q1011S). A digest of the protocol: as §1
In a further experiment the target is PUM1 PUF domain R5-SAS (Homo sapiens, UniProt Q14671 828-1176, C1007S;R1008A;Q1011S). In a few lines: as §1
For the next experiment, the target named is PUM1 PUF domain R3-RMR (Homo sapiens, UniProt Q14671 828-1176, C935R;R936M;Q939R). A digest of the protocol:
as §1

For the next experiment, the target named is PUM1 PUF domain R3-SQE (Homo sapiens, UniProt Q14671 828-1176, C935S;R936Q;Q939E). A digest of the protocol:
as §1

PUM1 PUF domain R3-LYV, sequence (Q14671 828-1176 C935L/R936Y/Q939V): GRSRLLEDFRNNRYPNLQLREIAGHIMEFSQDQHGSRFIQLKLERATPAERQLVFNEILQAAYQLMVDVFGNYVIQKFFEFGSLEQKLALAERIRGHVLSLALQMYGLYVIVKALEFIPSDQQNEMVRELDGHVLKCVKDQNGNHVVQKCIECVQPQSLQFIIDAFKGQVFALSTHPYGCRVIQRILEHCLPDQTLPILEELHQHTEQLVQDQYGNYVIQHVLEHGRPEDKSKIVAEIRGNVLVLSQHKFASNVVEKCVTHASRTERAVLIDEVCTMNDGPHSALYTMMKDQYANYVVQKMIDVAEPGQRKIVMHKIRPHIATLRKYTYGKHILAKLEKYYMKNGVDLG
PUM1 PUF domain R5-KTS, sequence (Q14671 828-1176 C1007K/R1008T/Q1011S): as the sequence (Q14671 828-1176 C935L/R936Y/Q939V) above, with L108C, Y109R, V112Q, C180K, R181T, Q184S counted along it
PUM1 PUF domain R1-RAV, sequence (Q14671 828-1176 S863R/R864A/Q867V): as the sequence (Q14671 828-1176 C935L/R936Y/Q939V) above, with S36R, R37A, Q40V, L108C, Y109R, V112Q counted along it
PUM1 PUF domain R5-KGC, sequence (Q14671 828-1176 C1007K/R1008G/Q1011C): as the sequence (Q14671 828-1176 C935L/R936Y/Q939V) above, with L108C, Y109R, V112Q, C180K, R181G, Q184C counted along it
PUM1 PUF domain R1-GWR, sequence (Q14671 828-1176 S863G/R864W/Q867R): as the sequence (Q14671 828-1176 C935L/R936Y/Q939V) above, with S36G, R37W, Q40R, L108C, Y109R, V112Q counted along it
PUM1 PUF domain R3-RMR, sequence (Q14671 828-1176 C935R/R936M/Q939R): as the sequence (Q14671 828-1176 C935L/R936Y/Q939V) above, with L108R, Y109M, V112R counted along it
PUM1 PUF domain R3-NSL, sequence (Q14671 828-1176 C935N/R936S/Q939L): as the sequence (Q14671 828-1176 C935L/R936Y/Q939V) above, with L108N, Y109S, V112L counted along it
PUM1 PUF domain R7-SHP, sequence (Q14671 828-1176 N1080H/E1083P): as the sequence (Q14671 828-1176 C935L/R936Y/Q939V) above, with L108C, Y109R, V112Q, N253H, E256P counted along it
PUM1 PUF domain R7-GWD, sequence (Q14671 828-1176 S1079G/N1080W/E1083D): as the sequence (Q14671 828-1176 C935L/R936Y/Q939V) above, with L108C, Y109R, V112Q, S252G, N253W, E256D counted along it
PUM1 PUF domain R5-RPN, sequence (Q14671 828-1176 C1007R/R1008P/Q1011N): as the sequence (Q14671 828-1176 C935L/R936Y/Q939V) above, with L108C, Y109R, V112Q, C180R, R181P, Q184N counted along it

Consider “GGCUAGAACUAGUGGAUCCCCCGGCGCCCGGCGGCUCGAGCCCGGGUAAGUGUAAAUAGUCUGCAUGCCGCCGGGCGCCAUGCCUGCAGGUCGACUCUAGAAAACAUG”, for which the binding signal in the experiment with PUM1 PUF domain R6-VFR is 4.2 log2 enrichment (interaction score); with PUM1 PUF domain R4-PHV, 4.46 log2 enrichment (interaction score); with PUM1 PUF domain R3-DYI, 5.38 log2 enrichment (interaction score); with PUM1 PUF domain R3-SPR, 0.25 log2 enrichment (interaction score); with PUM1 PUF domain R3-NSL, 2.4 log2 enrichment (interaction score); in the experiment with PUM1 PUF domain R5-KGC, 1.52 log2 enrichment (interaction score). The values for the binding signal with PUM1 PUF domain R7-GWD and with PUM1 PUF domain R3-LYV were 2.68 log2 enrichment (interaction score) and 4.4 log2 enrichment (interaction score), respectively.
“GGCUAGAACUAGUGGAUCCCCCGGCGCCCGGCGGCUCGAGCCCGGGUAAGUGUAAAUCGUCUGCAUGCCGCCGGGCGCCAUGCCUGCAGGUCGACUCUAGAAAACAUG”: the values for the binding signal with PUM1 PUF domain R1-KSR, with PUM1 PUF domain R1-RAV and in the experiment with PUM1 PUF domain R1-GWR were 5.1 log2 enrichment (interaction score), 0.85 log2 enrichment (interaction score) and 7.05 log2 enrichment (interaction score), respectively.
For “GGCUAGAACUAGUGGAUCCCCCGGCGCCCGGCGGCUCGAGCCCGGGUAAGUGUAAAUUGUCUGCAUGCCGCCGGGCGCCAUGCCUGCAGGUCGACUCUAGAAAACAUG” the same measures were 5.58 log2 enrichment (interaction score), 2.63 log2 enrichment (interaction score) and 4.28 log2 enrichment (interaction score).
For the sequence “GGCUAGAACUAGUGGAUCCCCCGGCGCCCGGCGGCUCGAGCCCGGGUAAGUGUACAUAGUCUGCAUGCCGCCGGGCGCCAUGCCUGCAGGUCGACUCUAGAAAACAUG”, the binding signal in the experiment with PUM1 PUF domain R4-VPT was 0.61 log2 enrichment (interaction score); with PUM1 PUF domain R4-PHV, 4.96 log2 enrichment (interaction score).
In the case of “GGCUAGAACUAGUGGAUCCCCCGGCGCCCGGCGGCUCGAGCCCGGGUAAGUCUAAAUAGUCUGCAUGCCGCCGGGCGCCAUGCCUGCAGGUCGACUCUAGAAAACAUG”, the binding signal with PUM1 PUF domain R7-SRK was 4.33 log2 enrichment (interaction score); in the experiment with PUM1 PUF domain R7-SHP, 3.63 log2 enrichment (interaction score).
Regarding “GGCUAGAACUAGUGGAUCCCCCGGCGCCCGGCGGCUCGAGCCCGGGUAAGUGUAACUAGUCUGCAUGCCGCCGGGCGCCAUGCCUGCAGGUCGACUCUAGAAAACAUG”, the binding signal with PUM1 PUF domain R3-SPR was 1.77 log2 enrichment (interaction score).
Turning to “GGCUAGAACUAGUGGAUCCCCCGGCGCCCGGCGGCUCGAGCCCGGGUAAGUGUUAAUAGUCUGCAUGCCGCCGGGCGCCAUGCCUGCAGGUCGACUCUAGAAAACAUG”, the binding signal is 2.85 log2 enrichment (interaction score) with PUM1 PUF domain R5-NPI, 3.36 log2 enrichment (interaction score) in the experiment with PUM1 PUF domain R5-KGC, 3.03 log2 enrichment (interaction score) with PUM1 PUF domain R5-RPN and 1.52 log2 enrichment (interaction score) with PUM1 PUF domain R5-KTS.
For the sequence “GGCUAGAACUAGUGGAUCCCCCGGCGCCCGGCGGCUCGAGCCCGGGUAAGUGUAUAUAGUCUGCAUGCCGCCGGGCGCCAUGCCUGCAGGUCGACUCUAGAAAACAUG”, the binding signal is 2.12 log2 enrichment (interaction score) in the experiment with PUM1 PUF domain R4-VPT and 7.14 log2 enrichment (interaction score) in the experiment with PUM1 PUF domain R4-PHV.
On to “GGCUAGAACUAGUGGAUCCCCCGGCGCCCGGCGGCUCGAGCCCGGGUAAGUGUCAAUAGUCUGCAUGCCGCCGGGCGCCAUGCCUGCAGGUCGACUCUAGAAAACAUG”, for which the binding signal in the experiment with PUM1 PUF domain R5-KTS is 2.89 log2 enrichment (interaction score).
With “GGCUAGAACUAGUGGAUCCCCCGGCGCCCGGCGGCUCGAGCCCGGGUAAGUGUGAAUAGUCUGCAUGCCGCCGGGCGCCAUGCCUGCAGGUCGACUCUAGAAAACAUG”, the binding signal with PUM1 PUF domain R5-SAS is 5.82 log2 enrichment (interaction score).
As to “GGCUAGAACUAGUGGAUCCCCCGGCGCCCGGCGGCUCGAGCCCGGGUAAGUGCAAAUAGUCUGCAUGCCGCCGGGCGCCAUGCCUGCAGGUCGACUCUAGAAAACAUG”, the binding signal with PUM1 PUF domain R6-VFR is 1.27 log2 enrichment (interaction score).
Turning to “GGCUAGAACUAGUGGAUCCCCCGGCGCCCGGCGGCUCGAGCCCGGGUAAGUGUAAUUAGUCUGCAUGCCGCCGGGCGCCAUGCCUGCAGGUCGACUCUAGAAAACAUG”, the binding signal in the experiment with PUM1 PUF domain R3-SPR is 3.06 log2 enrichment (interaction score); with PUM1 PUF domain R3-RMR, 4.19 log2 enrichment (interaction score); with PUM1 PUF domain R3-LYV, 5.79 log2 enrichment (interaction score).
“GGCUAGAACUAGUGGAUCCCCCGGCGCCCGGCGGCUCGAGCCCGGGUAAGUGUAAGUAGUCUGCAUGCCGCCGGGCGCCAUGCCUGCAGGUCGACUCUAGAAAACAUG”: the binding signal with PUM1 PUF domain R3-SQE is 3.11 log2 enrichment (interaction score); in the experiment with PUM1 PUF domain R3-SPR, 1.77 log2 enrichment (interaction score); with PUM1 PUF domain R3-RMR, 1.31 log2 enrichment (interaction score); with PUM1 PUF domain R3-LYV, 4.97 log2 enrichment (interaction score).
